The values that follow come from the supplement of paper PMC11219838.

Molecules are shown by their SMILES. Unmarked numbers belong to inactive results.

This assay has as its system Ditylenchus dipsaci. The assay is described as follows: proportion of mobile D. dipsaci (mixed stage) relative to DMSO control (fraction of DMSO control); higher = more viable, less nematicidal, active = 0.86 or less; extreme values may be limits of the assay. The note with it: 60 µM; 5 days; temperature: 20 °C. The essentials: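 Ditylenchus dipsaci nematodes were cultured on pea plants in Gamborg B-5 agar, then extracted into water through a filter funnel, and roughly 20 worms in distilled water were placed in each well of a 96-well plate. Compound was pinned in to a final concentration of 60 µM (0.6% v/v DMSO), and the sealed plates were shaken at 200 rpm for 5 days at 20 °C. Mobile worms were counted under the microscope after 2 µL of 1 M NaOH was added. Mobility is given relative to DMSO controls as the mean of two biological replicates.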
On to `Cc1ccc(-c2nnc(SCC(=O)NCc3ccccc3)o2)cc1`, for which the “proportion of mobile D. dipsaci” value is 1.
To `COc1ccc(Cl)cc1-c1noc(-c2ccccc2C)n1` belongs 1.
With `CC(C)C(=O)Nc1ccccc1-c1nc(-c2ccccc2)no1` the figure was 1; with `Cc1ccc(NC(=O)CSc2nnc(-c3ccncc3)o2)cc1Cl`, 1; with `COc1ccc(-c2nc(-c3ccccc3Cl)no2)cc1`, 1.
To `CCOc1cc(-c2nc(-c3ccc(OC)cc3)no2)cc(OCC)c1OCC` belongs 1.
For `COc1ccc(-c2nnc(SCc3c(Cl)cccc3Cl)o2)cc1`, the “proportion of mobile D. dipsaci” value is 1.
With `Cc1ccc(NC(=O)CSc2nnc(-c3ccc(C(C)(C)C)cc3)o2)c(C)c1` the figure was 1; with `CCN(C(=O)CSc1nnc(-c2ccncc2)o1)c1ccccc1`, 1; with `CC(Sc1nnc(-c2ccco2)o1)C(=O)NC(c1ccccc1)c1ccccc1` (centres undefined), 1.
Turning to `COc1ccccc1OCc1nc(-c2ccc(Cl)cc2)no1`, the “proportion of mobile D. dipsaci” value is 1.
For the molecule `COc1cccc(-c2noc(-c3ccccc3C)n2)c1`, the “proportion of mobile D. dipsaci” value is 1.
To `Cc1cccc(-c2nnc(SCC(=O)Nc3ccc(Br)c(C)c3C)o2)c1` belongs 1.
Take `COc1ccc(Cl)cc1-c1nc(-c2ccc3c(c2)OCO3)no1`: the “proportion of mobile D. dipsaci” value is 1.
To `COc1ccc(C)cc1NC(=O)CSc1nnc(-c2ccc(Br)cc2)o1` belongs 1.
For `Cc1ccccc1OCc1nc(-c2cccc(NC(=O)c3ccco3)c2)no1`, the “proportion of mobile D. dipsaci” value is 1.
To `Cn1cc(C(=O)CSc2nnc(-c3ccccc3)o2)c2ccccc21` belongs 1; to `CCc1ccc(C(=O)Nc2ccccc2-c2nc(-c3cccnc3)no2)cc1`, 1; to `COc1ccc(C(=O)Nc2ccc(-c3nnc(SCc4ccccc4)o3)cc2)cc1`, 1.
As to `Cc1ccccc1-c1nnc(SCC(=O)Nc2cc(C(F)(F)F)ccc2N2CCOCC2)o1`, the “proportion of mobile D. dipsaci” value is 1.
`Cc1ncc2c(c1-c1noc(-c3ccccc3)n1)CCC2`: the “proportion of mobile D. dipsaci” value was 1.
With `O=C(CSc1nnc(-c2ccc(Cl)cc2)o1)c1ccccc1` the figure was 1; with `Cc1cc(C)c(CSc2nnc(-c3ccccc3)o2)c(C)c1`, 1.
With `Brc1ccc(-c2nc(-c3cccnc3)no2)cc1` the figure was 1; with `Cc1nc(CSc2nnc(-c3ccc(Cl)cc3)o2)cs1`, 1.
To `CC1Cc2ccccc2N1C(=O)CSc1nnc(-c2ccccc2)o1` (centres undefined) belongs 1; to `O=C(CSc1nnc(-c2ccccc2)o1)Nc1cccc(C(F)(F)F)c1`, 1; to `COc1ccc(-c2nnc(SCC(=O)Nc3ccc(Cl)cc3Cl)o2)cc1`, 1.
Consider `COc1nc(-c2ccc(C)cc2)ccc1-c1noc(-c2cccc(C)c2)n1`, for which the “proportion of mobile D. dipsaci” value was 1.
With `COc1cccc(-c2noc(COc3cccc(C)c3)n2)c1` the figure was 1; with `O=C(CSc1nnc(-c2ccncc2)o1)Nc1cccc(Cl)c1Cl`, 1.
`O=C(CSc1nnc(-c2cccc(Cl)c2)o1)Nc1nccs1`: the “proportion of mobile D. dipsaci” value was 1.
To `Cc1ccc(-c2nc(-c3ccc4c(c3)OCO4)no2)cc1` belongs 1.
On to `Brc1ccc(OCc2nc(-c3cccs3)no2)cc1`, for which the “proportion of mobile D. dipsaci” value is 1.
With `O=C(c1ccccc1-c1nc(-c2ccc(Cl)cc2)no1)N1CCCCC1` the figure was 1.
To `O=C(CSc1nnc(-c2ccccc2)o1)Nc1cccc(F)c1` belongs 1; to `COc1ccccc1-c1nc(-c2ccc(Cl)cc2)no1`, 1; to `O=C(CSc1nnc(-c2ccco2)o1)Nc1ccccc1F`, 1.
In the case of `Cc1ccc(-c2noc(-c3ccccc3C(=O)N3CCC(C)CC3)n2)cc1`, the “proportion of mobile D. dipsaci” value was 1.
